Test results published in PubChem BioAssay (NCI).
This is part of a sample that, as a whole, favours compounds with a hit. Of some 79,000 tested, about 15% had one in any assay. A number with no mark means an inactive call. Active and inactive are the calls of the source. No stated cut-off is given here; in the data, active means growth inhibition above about 70%; inactive means the rest.

Experiments:
[1] = NCI Yeast Anticancer Drug Screen. Data for the mec2-1 strain (AID 157); conditions: S. cerevisiae mec2-1 strain, at 50.0 µM, stronger effect = higher value
Procedure, shortened: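 Using mec2-1 yeast: add compound, measure growth, express inhibition versus vehicle-treated cultures.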

[2] = NCI Yeast Anticancer Drug Screen. Data for the sgs1 mgt1 strain (AID 161);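 further: 0% = growth of cultures given vehicle only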; conditions: S. cerevisiae sgs1 mgt1 strain, at 50.0 µM, stronger effect = higher value
Procedure, shortened: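 This yeast growth screen uses a strain with defined DNA-repair lesions; compound-treated growth is compared with vehicle-treated growth.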

[3] = NCI Yeast Anticancer Drug Screen. Data for the cln2 rad14 strain (AID 165);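 further: 0% = growth equal to vehicle treated cultures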; conditions: S. cerevisiae cln2 rad14 strain, at 50.0 µM, stronger effect = higher value
Procedure, shortened: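 Yeast strain cln2 rad14, bearing defects in cell cycle control and DNA repair, serves as the test system; values reflect growth inhibition compared with vehicle.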

[4] = NCI Yeast Anticancer Drug Screen. Data for the bub3 strain (AID 167); conditions: S. cerevisiae bub3 mutant strain, at 50.0 µM, stronger effect = higher value
Procedure, shortened: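 In this screen, a yeast mutant lacking normal mitotic checkpoint function is challenged with compound. Relative growth versus vehicle gives the inhibition value.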

[5] = NCI Yeast Anticancer Drug Screen. Data for the mlh1 rad18 strain (AID 175); conditions: S. cerevisiae mlh1 rad18 strain growth inhibition; at 50.0 µM; stronger effect = higher value
Procedure, shortened: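 Steps: expose repair-defective yeast to compound; measure growth; express inhibition against vehicle-treated controls.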

Row | Structure (SMILES) | growth inhibition [1] | growth inhibition [2] | growth inhibition [3] | growth inhibition [4] | growth inhibition [5]
1 | CCOC(=O)CCC(=O)OCC | 7.05% | 0% | 16.9% | 9.85% | 10.6%
2 | CC1CC(=O)NC(=O)C1 | -4.1% | -18.8% | -13% | 6.3% | -22.7%
3 | O=c1[nH]nc(Cc2ccccc2)n1/N=C/c1cccnc1 | 30.9% | 37% | 35.7% | 30.2% | 45.6%
4 | COc1ccc2ccccc2c1Br | 8.25% | -3.25% | -24.1% | -19.3% | 8.65%
5 | C[N+](C)(CC(=O)Nc1cc(C(F)(F)F)cc(C(F)(F)F)c1)CC(=O)Nc1ccc(Cl)c(C(F)(F)F)c1 | 99.8% (active) | 99.8% (active) | 99.3% (active) | 99.4% (active) | 99.5% (active)
6 | O=C1c2ccccc2C(=O)c2c1ccc1c2N=C(c2ccc(Br)cc2)CC(c2cccc3ccccc23)N1 (centres undefined) | 11.6% | 17.9% | 10.2% | 9.95% | -11.6%
7 | CC1CCCC2(CC[N+](C)(CCC[N+](C)(C)C)CC2)C1 (centres undefined) | -7.95% | -16.2% | 15.1% | -41% | -1.7%
8 | c1ccc(N=NC(N=Nc2ccccc2)=P(c2ccccc2)(c2ccccc2)c2ccccc2)cc1 | 98.7% (active) | 53% | 64.6% | 46.7% | 61.9%
9 | O=c1oc2ccccc2cc1S(=O)(=O)c1ccc(Cl)cc1 | 0.85% | 3.7% | -58% | -9.75% | -20.4%
10 | N#CC(=S)N(C(=O)c1ccc(Cl)cc1)c1ccccc1Cl | 28.6% | 12.6% | -18.9% | 45.5% | 24.9%
11 | CNC1C(CO)OC(OC)C1O (centres undefined) | 12% | 7.1% | 8% | – | -2.85%
12 | C/C=C/C(=O)N1C(=O)OC[C@@H]1c1ccccc1 | 54.5% | 49.7% | 46.6% | 53.6% | 31.9%
13 | O=S(=O)(CCS(=O)(=O)c1ccccc1)c1ccccc1 | -10.2% | -22.9% | -41.5% | -15.3% | -0.1%
14 | CC12CCCC3(CC(=O)C(C)(C)C3C(=O)C1)C2 (centres undefined) | -16.1% | -18.4% | 10.2% | 9.6% | 6.2%
15 | CC(CO)N1CCCCCC1 (centres undefined) | -15.7% | 5.9% | -17.7% | 10.7% | -9%
16 | CC(=O)OC(C)(C#N)C(C)(C#N)OC(C)=O (centres undefined) | -6.4% | -1.1% | -37.1% | -8.75% | -20.3%
17 | Cc1cc(N=Nc2ccc(N=Nc3ccc(S(=O)(=O)O)cc3)cc2)cc(C(=O)O)c1O | -9.4% | -2.85% | -8% | -19.7% | 4.25%
18 | CCC1=C/C(=N/O)C(C)=CC1(C)C(Cl)(Cl)Cl (centres undefined) | 7.65% | 10% | 17.2% | 17.9% | 48.5%
19 | CCC(=O)N(C)[C@@H]1Oc2ccc(O)cc2[C@]1(C)c1cc(O)ccc1O | 2.25% | 14.8% | 19.9% | 6.7% | 9.95%
20 | OC(c1ccccc1)C(Cl)c1ccccc1 (centres undefined) | -2.25% | 1.9% | -13.8% | -19.3% | 19.8%
21 | O=C(NNC(=O)c1cccc(F)c1)c1cccc(F)c1 | -8.1% | -13.3% | 18.9% | -6.4% | -1.75%
22 | OCC=C1CCCCCC1 | 6.8% | 1.5% | -4.25% | 12.3% | 2.95%
23 | N=Cc1ccccc1O | -10.3% | -4.8% | 7.8% | 2.9% | 2.55%
24 | O=C1O/C(=C(\Br)c2ccccc2)c2ccccc21 | -1.4% | 55.2% | 4.2% | 29.1% | 31.6%
25 | CCOC(=O)/C=C/C=C(\OCC)C1CCC2C3CC=C4CC(OC(C)=O)CCC4(C)C3CCC12C (centres undefined) | -0.35% | 23.1% | 19.4% | -3.3% | -2.55%
26 | O=c1[nH]cnc2c1ncn2CCCCc1ccccc1 | -5.25% | 8.45% | 0.9% | 5.7% | 14.8%
